Measurements as given in ChEMBL document CHEMBL1157539, “Thousands of chemical starting points for antimalarial lead identification” (Nature, 2010).

Assays:
Format in all cases: functional
[1] = system: Plasmodium falciparum; test: GSK_TCMDC: Inhibition of Plasmodium falciparum 3D7 in whole red blood cells, using parasite LDH activity as an index of growth. Test compounds present at 2uM
[2] = system: Plasmodium falciparum; test: GSK_TCMDC: Inhibition of Plasmodium falciparum Dd2 in whole red blood cells, using parasite LDH activity as an index of growth. Test compounds present at 2uM
[3] = system: HepG2; test: GSK_TCMDC: Percent inhibition of human HepG2 cell line. Test compounds present at 10uM.

## Cc1cc(=NN=Cc2ccccc2Cl)c2cc(F)ccc2[nH]1
[1]
  Inhibition: 100%
[2]
  Inhibition: 4%
[3]
  Inhibition: 5%

## COc1ccc2c(NN=Cc3ccncc3)ccnc2c1
[1]
  Inhibition: 95%
[2]
  Inhibition: 6%
[3]
  Inhibition: 0%

## C#CCNCc1ccc(-c2cccc(-c3nc4cccc(C)c4[nH]3)c2)cc1.O=C(O)C(F)(F)F
[1]
  Inhibition: 100%
[2]
  Inhibition: 32%
[3]
  Inhibition: 0%

## O=C(/C=C/c1ccc(Cl)c(Cl)c1)NCCCCCN1CCCN(C(=O)Nc2ccc(C(F)(F)F)cc2)CC1
[1]
  Inhibition: 100%
[2]
  Inhibition: 7%
[3]
  Inhibition: 31%

## O=C(N[C@@H](Cc1ccccc1)[C@H](O)CNC1CCCCC1)c1cc(C2CCCC2)cc(N2CCCC2=O)c1
[1]
  Inhibition: 100%
[2]
  Inhibition: 98%
[3]
  Inhibition: 17%

## Cl.O=C1COc2ccc(S(=O)(=O)N3CCC[C@@H]3CCN3CCC(c4c[nH]c5cnccc45)CC3)cc2N1
[1]
  Inhibition: 100%
[2]
  Inhibition: 6%
[3]
  Inhibition: 0%

## O=S(=O)(Nc1cccc(CCN2CCC(N3CCCCC3)CC2)c1)c1cccc2cccnc12
[1]
  Inhibition: 98%
[2]
  Inhibition: 17%
[3]
  Inhibition: 0%

## Cc1cc(N(C)C)nc(Nc2ccc(NS(=O)(=O)c3ccccc3)cc2)n1
[1]
  Inhibition: 92%
[2]
  Inhibition: 11%
[3]
  Inhibition: 0%

## CO/C(=C\C=C\c1cc2cc(Cl)c(Cl)cc2[nH]1)C(=O)NCCN1CCCCC1
[1]
  Inhibition: 81%
[2]
  Inhibition: 86%
[3]
  Inhibition: 16%

## O=C(/C=C/c1cccc2c1OCO2)Nc1ccnc2ccncc12
[1]
  Inhibition: 90%
[2]
  Inhibition: 35%
[3]
  Inhibition: 17%

## COc1ccc2c(NN=Cc3ccccc3F)ccnc2c1
[1]
  Inhibition: 98%
[2]
  Inhibition: 99%
[3]
  Inhibition: 15%
